Screens as filed in PubChem BioAssay.
TEAD-YAP block – TEAD-YAP interaction inhibition, primary screen, TEAD-YAP interaction inhibitor project, luminescence, HEK-TIYL cells | inhibition, % at 9.12 µM | TEAD-Gal4/YAP UAS-luciferase luminescence | hit rate 1.4% among 640,000 | AID 1259422, 2018; in the data active = inhibition above about 32%
MITF inh – MITF inhibitors, primary screen, biochemical, AlphaScreen, human. AlphaScreen MITF homodimerization, bead proximity signal. Microphthalmia-associated transcription factor (Homo sapiens), O75030. inhibition, % at 2.6 µM. hit rate 0.91% among 650,000; in the data active = inhibition above about 50%
GPR151 ag – activators of human GPR151, primary screen, cell-based, PathHunter beta-arrestin, luminescence; G-protein coupled receptor 151 (Homo sapiens), Q8TDV0; PathHunter beta-arrestin GPR151 cells; activation, % at 11.2 µM; hit rate 1% among 650,000; in the data active = activation above about 4.9%
FBW7 activator – FBW7 E3 ligase activators, primary screen, biochemical, AlphaScreen, human; normalized activity (activation), % at 26.1 µM; hit rate 0.13% among 650,000; F-box/WD repeat-containing protein 7 (Homo sapiens), Q969H0; AID 1259310, 2017; AlphaScreen FBW7–phospho-cyclin E peptide binding, activator screen; in the data active = normalized activity above about 1.9%;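 note: purified mutant Fbw7 with reduced substrate affinity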
Large screens that a line does not name were inactive; ! = not confirmed by another sample. Sampled rows, rich in hits. Any-hit rate of the full collection: about 3.5%.

CC(=O)c1cccc(NC(=O)COc2ccc(C)cc2Br)c1	none
O=C(O)CC(NC(=O)C(F)(F)F)c1ccccc1Br (stereo not given)	none
CC(=O)c1cccc(NC(=O)c2ccc(C)cc2)c1	none
Clc1cccc(-n2ncc3c(NCCCn4ccnc4)ncnc32)c1	TEAD-YAP block 56.4
CCN1CCCC1CNC(=O)c1sc2ncnc(N3CCCCC3)c2c1C (stereo not given)	none
CC(=O)c1sc(=Nc2ccc(C)cc2)n(CCCO)c1C	none
O=C(O)c1ccc(Nc2nc(-c3ccc(O)c(O)c3)cs2)cc1	MITF inh 92
Cc1cc(Cl)ccc1OCC(=O)Nc1ccccn1	TEAD-YAP block 67
COCCn1c2c(c(=O)[nH]c1=O)C(c1ccc(Cl)cc1)C1=C(N2)c2ccccc2C1=O (stereo not given)	none
O=C(NC1CC1)c1ccnc(Cl)c1	none
CCNCC(O)COc1ccccc1C(C)=O (stereo not given)	none
O=C(Nc1nccs1)c1cn(-c2ccccc2)nc1-c1ccc(Br)cc1	none
CC1CCCC(N2CCN(c3ccc([N+](=O)[O-])cc3)CC2)C1 (stereo not given)	none
CC(C)[C@@H](CO)Nc1ccc2ncc(-c3cccc(O)c3)n2n1	TEAD-YAP block 38.5
CC(=O)NC1=C(N(C)C)C(=O)c2ccccc2C1=O	none
CCCNc1nc(Nc2cc(OC)c(OC)c(OC)c2)nc2nc[nH]c12	TEAD-YAP block 39
C=CCN(CC=C)S(=O)(=O)c1ccc(C(=O)Nc2ccc3c4c(cccc24)C(=O)N3CC)cc1	none
COc1cc(C2C(C#N)=C(N)Oc3c2ccc2ccccc32)ccc1O (stereo not given)	TEAD-YAP block 57.8
CC1(C(=O)O)OCc2ccccc2-n2cccc21 (stereo not given)	none
COc1ccc(-c2cc3nc4c(c(NCCN)n3n2)CCC4)cc1OC	none
CC(C)c1ccc(OCc2cccc(C(=O)NCCN(C)C)c2)cc1	TEAD-YAP block 85.6
CC(=O)c1ccc(N=Nc2ccc(O)cc2)cc1	TEAD-YAP block 99
O=C(Nc1ccc(Cl)c(Cl)c1)c1ccc(F)c(S(=O)(=O)NC2CCCC2)c1	none
O=C(Nc1ccc(Oc2ccccc2)cc1)c1ccc(F)c(S(=O)(=O)NC2CCCC2)c1	TEAD-YAP block 65
CC(C)(C)C1c2[nH]c3ccccc3c2CCN1C(=O)c1ccnc(-n2cnnn2)c1 (stereo not given)	none
CC(C)(C)C(=O)Nc1nc2ccc(Cl)cc2s1	none
COc1cc(NC(=O)c2cccc(-n3cc(N(C)c4nnnn4-c4ccccc4)cn3)c2)ccc1N1CCOCC1	TEAD-YAP block 38.4
C=CCNC(=O)c1ccccc1N(Cc1ccccc1)S(=O)(=O)c1ccc(OC)cc1	TEAD-YAP block 54.5
O=C(NCc1nc2ccccc2[nH]1)c1cccc(Nc2cccnc2)n1	none
CCOC(=O)c1oc2ccccc2c1NC(=O)C1CCN(S(=O)(=O)c2ccc(C)cc2)CC1	TEAD-YAP block 35.4
COc1ccc2c(c1)C=C/C(=C\c1cccc[n+]1C)N2C	TEAD-YAP block 80
O=C(Nc1ccccc1)C1=C(c2ccccc2)S(=O)(=O)CCS1(=O)=O	TEAD-YAP block 80.9
O=C(Nc1ccccc1Cl)c1ccccc1[N+](=O)[O-]	none
Cc1cc(Nc2ccccc2)nc(N2CCN(C(=O)C(C)(C)C)CC2)n1	TEAD-YAP block 32
COc1ccc2c(c1)C(C)=CC(C)(C)N2C(=O)CCl	TEAD-YAP block 34.6
CCOc1cc(C(=O)N2N=C(C)CC2(O)C(F)(F)F)cc(OCC)c1OCC (stereo not given)	TEAD-YAP block 61
CCN1/C(=C/c2ccc3ccccc3[n+]2CC)C=Cc2ccccc21	TEAD-YAP block 88.3
CCOC(=O)c1ccc(NC(=S)Nc2cccc(OC)c2)cc1	TEAD-YAP block 62
CC(c1ccccc1)N1COc2c(cc(Cl)c3cccnc23)C1 (stereo not given)	TEAD-YAP block 48, MITF inh 64
Cc1ccc(-c2cc(C(=O)NN)[nH]n2)c(C)c1	TEAD-YAP block 43
O=C(Cn1c(=O)c2cccn2c2ccccc21)NCc1cccc(Br)c1	none
Cc1ccc(NC(=O)COc2c(C)cccc2C)c(Br)c1	FBW7 activator 2.5
COc1ccccc1CNS(=O)(=O)c1ccc(Oc2ccc(S(=O)(=O)NCc3ccccc3OC)cc2)cc1	TEAD-YAP block 43.3
Cc1cc(Nc2ccc(N3CCOCC3)cc2)nc(N2CCc3ccccc3C2)n1	TEAD-YAP block 41
CCOc1ccc(/C=C/c2nc3ccccc3c(=O)o2)cc1	TEAD-YAP block 83.2
